# For some assays here: Entries with a potency or affinity are not part of this list. This is one part of the list. Active and inactive are the calls of the source. Unless noted, the rule behind the calls is not given here.
# What was measured:
# [1] = molecular target: Regulator of G-protein signaling 16 (Homo sapiens) (UniProt O15492); assay: modulators of RGS–Galpha-o binding, primary screen, biochemical, multiplexed beads, flow cytometry, RGS4/7/8/16/19 (AID 1504); settings: multiplexed bead flow cytometry, measured here: RGS16 interaction, at 10 µM;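 note: fluorescently labeled Galpha-o bound to GDP with aluminium fluoride binding biotinylated RGS beads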
# [2] = molecular target: Regulator of G-protein signaling 19 (Homo sapiens) (UniProt P49795); assay: as above; settings: multiplexed bead flow cytometry, measured here: RGS19 interaction, at 10 µM
# [3] = molecular target: Regulator of G-protein signaling 4 (Homo sapiens) + Guanine nucleotide-binding protein G(o) subunit alpha (Homo sapiens) (UniProt P49798+P09471); assay: as above; settings: multiplexed bead flow cytometry, at 10 µM
# Chain of Regulator of G-protein signaling 4 (Homo sapiens) + Guanine nucleotide-binding protein G(o) subunit alpha (Homo sapiens) (P09471 whole entry, looked up): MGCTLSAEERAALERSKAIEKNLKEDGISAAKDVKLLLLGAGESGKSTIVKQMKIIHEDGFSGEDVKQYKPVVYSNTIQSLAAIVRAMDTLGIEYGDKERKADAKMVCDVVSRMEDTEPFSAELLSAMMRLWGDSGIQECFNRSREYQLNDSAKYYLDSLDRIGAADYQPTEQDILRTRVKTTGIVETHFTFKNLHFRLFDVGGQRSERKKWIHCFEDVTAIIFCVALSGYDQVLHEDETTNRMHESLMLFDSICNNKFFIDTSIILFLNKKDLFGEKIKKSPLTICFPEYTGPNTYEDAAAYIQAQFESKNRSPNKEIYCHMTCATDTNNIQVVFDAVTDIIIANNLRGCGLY
# Chain of Regulator of G-protein signaling 4 (Homo sapiens) + Guanine nucleotide-binding protein G(o) subunit alpha (Homo sapiens) (P49798 whole entry, looked up): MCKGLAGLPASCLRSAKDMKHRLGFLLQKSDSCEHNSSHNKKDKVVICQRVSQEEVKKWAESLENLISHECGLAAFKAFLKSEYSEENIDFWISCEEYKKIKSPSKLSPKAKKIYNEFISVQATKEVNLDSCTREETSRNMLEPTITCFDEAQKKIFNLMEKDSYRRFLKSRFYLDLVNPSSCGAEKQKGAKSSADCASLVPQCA
# [4] = molecular target: Regulator of G-protein signaling 7 (Homo sapiens) (UniProt P49802); assay: as above; settings: multiplexed bead flow cytometry, measured here: RGS7 interaction, at 10 µM
# [5] = molecular target: Regulator of G-protein signaling 8 (Homo sapiens) (UniProt P57771); assay: as above; settings: multiplexed bead flow cytometry, measured here: RGS8 interaction, at 10 µM
# [6] = disruption of biotin probe capture by avidin, counter-screen for RGS protein interaction modulators, biochemical, flow cytometry, bead-based (AID 1783;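 active = inhibition above 50%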;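 note: median green fluorescence of gated singlet beads compared with DMSO control wells; 0% = DMSO wells and 100% = complete loss of bead fluorescence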); settings: streptavidin beads, fluorescein-biotin binding; at 10 µM, stronger effect = higher value
# [7] = molecular target: Guanine nucleotide-binding protein G(o) subunit alpha (Homo sapiens) (UniProt P09471); assay: RGS8-Galphao binding modulators, confirmation, biochemical, multiplexed bead flow cytometry, single concentration (AID 1836; in the data active = binding response below about 72% or above about 130%; inactive = in between;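 note: Galphao activated as GDP AlF4 complex before binding bead RGS8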); settings: bead-based flow cytometry RGS8-Galphao binding, fluorescence; at 10 µM; actives lie on both sides
# Chain of Guanine nucleotide-binding protein G(o) subunit alpha (Homo sapiens) (P09471 whole entry, looked up): as the sequence (P09471 whole entry, looked up) above
# [8] = molecular target: Guanine nucleotide-binding protein G(o) subunit alpha (Homo sapiens) (UniProt P09471); assay: RGS7-Galphao binding modulators, confirmation, biochemical, multiplexed bead flow cytometry, single concentration (AID 1837; in the data active = response below about 75% or above about 130%; inactive = in between;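 note: fluorescent Galphao activated with GDP and aluminum fluoride binding bead-coupled RGS7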); settings: bead-based flow cytometry RGS7-Galphao binding; at 10 µM; actives lie on both sides
# [9] = molecular target: Regulator of G-protein signaling 16 (Homo sapiens) + Guanine nucleotide-binding protein G(o) subunit alpha (Homo sapiens) (UniProt O15492+P09471); assay: modulators of RGS16-Galphao protein binding, confirmation, biochemical, single concentration, multiplexed bead flow cytometry (AID 1838; in the data active = response below about 74% or above about 130%; inactive = in between;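 note: Galphao activated as the GDP aluminium fluoride complex binding bead-coupled RGS16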); settings: bead-based flow cytometry, at 10 µM, actives lie on both sides
# Chain of Regulator of G-protein signaling 16 (Homo sapiens) + Guanine nucleotide-binding protein G(o) subunit alpha (Homo sapiens) (O15492 whole entry, looked up): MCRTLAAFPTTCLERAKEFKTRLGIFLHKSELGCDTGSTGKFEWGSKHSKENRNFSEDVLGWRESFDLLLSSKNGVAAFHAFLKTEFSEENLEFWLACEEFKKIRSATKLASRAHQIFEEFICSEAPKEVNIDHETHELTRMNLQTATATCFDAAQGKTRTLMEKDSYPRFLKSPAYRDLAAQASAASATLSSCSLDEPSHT
# Chain of Regulator of G-protein signaling 16 (Homo sapiens) + Guanine nucleotide-binding protein G(o) subunit alpha (Homo sapiens) (P09471 whole entry, looked up): as the sequence (P09471 whole entry, looked up) above
# [10] = molecular target: Guanine nucleotide-binding protein G(o) subunit alpha (Homo sapiens) (UniProt P09471); assay: modulators of RGS4-Galphao protein binding, confirmation, biochemical, single concentration, multiplexed bead flow cytometry (AID 1840; in the data active = binding response below about 74% or above about 130%; inactive = in between); settings: at 10 µM, actives lie on both sides
# [11] = molecular target: Guanine nucleotide-binding protein G(o) subunit alpha (Homo sapiens) + Regulator of G-protein signaling 19 (Homo sapiens) (UniProt P09471+P49795); assay: regulators of RGS19-Galphao binding, confirmation, biochemical, single point, multiplexed bead flow cytometry (AID 1841; in the data active = response below about 50% or above about 160%; inactive = in between;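 note: 100% = no compound control and 0% = blank background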); settings: bead-based flow cytometry RGS19-Galphao binding; at 10 µM; actives lie on both sides
# Chain of Guanine nucleotide-binding protein G(o) subunit alpha (Homo sapiens) + Regulator of G-protein signaling 19 (Homo sapiens) (P09471 whole entry, looked up): as above
# Chain of Guanine nucleotide-binding protein G(o) subunit alpha (Homo sapiens) + Regulator of G-protein signaling 19 (Homo sapiens) (P49795 whole entry, looked up): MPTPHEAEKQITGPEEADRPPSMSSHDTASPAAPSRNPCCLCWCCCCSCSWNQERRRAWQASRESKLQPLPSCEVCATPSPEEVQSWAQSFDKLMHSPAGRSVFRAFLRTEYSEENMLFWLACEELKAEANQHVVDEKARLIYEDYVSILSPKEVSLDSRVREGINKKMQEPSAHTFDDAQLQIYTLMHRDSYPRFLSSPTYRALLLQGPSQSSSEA
# [12] = molecular target: GTPase HRas (Homo sapiens) (UniProt P01112); assay: activated Ras mutant GTP binding inhibitors, dose response, biochemical, multiplex bead flow cytometry (AID 1341;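 active = dose-response curve with midpoint inside the tested range, moderate steepness, significant amplitude and little compound fluorescence or bead-attachment interference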;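 note: GST-tagged constitutively activated Ras mutant immobilized on beads and multiplexed with other GTPases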)
SMILES,RGS16–Galpha-o binding response [1],RGS19–Galpha-o binding response [2],RGS4–Galpha-o binding response [3],RGS7–Galpha-o binding response [4],RGS8–Galpha-o binding response [5],inhibition [6],binding response (% of control) [7],response (percent of control binding) [8],response (% of control binding) [9],binding response (% of control) [10],response (percent of control binding) [11],outcome [12]
CCN(CC)S(=O)(=O)c1cccc(-c2n[nH]c(=S)n2/N=C/c2ccc(C(=O)OC)cc2)c1,334%,35.5%,108% (active),133%,124%,-1.2% (inactive),77.7% (inactive),113% (inactive),74% (active),91% (inactive),66.1% (inactive),
O=C(Nc1ccccc1)c1cc2ccccc2[nH]1,13.8%,-785%,90.3% (active),89.9%,67.8%,0.6% (inactive),105% (inactive),103% (inactive),106% (inactive),106% (inactive),99.5% (inactive),
Cc1ccc(-n2c(SCC(=O)Nc3ncc(Cl)cc3Cl)nc3ccccc32)cc1,13.7%,134%,86.2% (active),83.7%,76.9%,1% (inactive),103% (inactive),105% (inactive),103% (inactive),104% (inactive),113% (inactive),
CN(C)S(=O)(=O)Oc1ccccc1C(=O)Nc1ccccc1Cl,100%,70.6%,114% (active),223%,97.6%,-0.2% (inactive),97.3% (inactive),101% (inactive),100% (inactive),98.9% (inactive),83.3% (inactive),
Cc1cc(C)nc(/N=C2\NC(=O)CC(C(=O)O)N2c2ccc(Cl)cc2Cl)n1 (configuration not stated),99.8%,104%,117% (active),170%,107%,0.1% (inactive),102% (inactive),101% (inactive),102% (inactive),102% (inactive),101% (inactive),
CN(CC(=O)NC1CCCCC1)S(=O)(=O)c1cccc2cccnc12,94.7%,114%,110% (active),241%,89.3%,,,,,,,
O=C(NC1CC1)c1ccc2c(c1)NC(=O)c1ccccc1S2,113%,370%,113% (active),191%,98.7%,,,,,,,
O=C(O)/C=C/c1cn(Cc2ccccc2)nc1-c1cccs1,,,,,,,,,,,,inactive
Oc1ccc(-c2onc3ccc(Cl)cc23)cc1,415%,108%,118% (active),110%,144%,0% (inactive),92.4% (inactive),89.7% (inactive),91.4% (inactive),89% (inactive),79.4% (inactive),

# — PubChem BioAssay
